M1 antag: human M1 muscarinic receptor antagonists, primary screen, CHO-K1 cells, Fluo-8 calcium fluorescence, 1536-well. AID 588852, 2011. CHO-K1 hM1, ACh EC80 antagonist. inhibition, % at 3 µM. Muscarinic acetylcholine receptor M1 (Homo sapiens), P11229. 1.3% of 360,000 active;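 active = percent inhibition above its own plate's cutoff, namely the mean of that plate's compound wells plus 3 SD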;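 note: peak over basal fluorescence ratio during 140 s after agonist addition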
Target sequence (P11229 whole entry, looked up): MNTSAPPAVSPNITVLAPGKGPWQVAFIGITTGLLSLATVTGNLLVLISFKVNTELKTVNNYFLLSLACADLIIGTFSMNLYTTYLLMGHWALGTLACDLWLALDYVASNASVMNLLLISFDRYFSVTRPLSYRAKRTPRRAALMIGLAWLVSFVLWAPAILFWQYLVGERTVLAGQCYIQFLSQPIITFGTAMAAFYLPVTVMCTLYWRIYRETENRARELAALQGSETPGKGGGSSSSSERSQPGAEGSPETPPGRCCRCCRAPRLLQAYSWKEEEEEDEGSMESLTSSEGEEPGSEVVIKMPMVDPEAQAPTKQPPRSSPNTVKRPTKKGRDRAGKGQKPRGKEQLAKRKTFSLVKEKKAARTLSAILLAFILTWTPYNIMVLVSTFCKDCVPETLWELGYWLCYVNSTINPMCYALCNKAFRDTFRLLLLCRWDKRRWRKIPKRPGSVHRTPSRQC
CHRM1 PAM: human M1 muscarinic receptor positive allosteric modulators, primary screen, CHO-K1 cells, Fluo-8 calcium fluorescence, 1536-well; Muscarinic acetylcholine receptor M1 (Homo sapiens), P11229; CHO-K1 hM1, ACh EC20; 0% = ACh EC20, 100% = maximal ACh; activation, % at 3 µM; 0.088% of 360,000 active; in the data active = activation above about 19%, passing the limit was not always enough
CHRM4 agonist: human M4 muscarinic receptor agonists, primary screen, CHO-K1 cells, Fluo-8 calcium fluorescence; AID 624127, 2012; Muscarinic acetylcholine receptor M4 (Homo sapiens), P08173; CHO-K1 hM4/Gqi5; vehicle 0%, full acetylcholine response 100%; activation, % at 3 µM; 0.14% of 360,000 active;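 active = activation above the run mean over all test wells plus 3 SD, cut at about 32% in these data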;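 note: peak over basal fluorescence ratio per well then scaled between controls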
CHRM1 agonist: human M1 muscarinic receptor agonists, primary screen, Fluo-8 calcium fluorescence, CHO-K1 cells, HTS. Muscarinic acetylcholine receptor M1 (Homo sapiens), P11229. CHO-K1 hM1, agonist mode; 0% DMSO, 100% acetylcholine EC100. activation, % at 3 µM. 0.33% of 360,000 active;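 active = activation above the run's mean compound activation plus 3 SD, cut at about 16% in these data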;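 note: peak over basal fluorescence ratio within a 140 s kinetic read after compound addition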
CHRM4 antagonist: human M4 muscarinic receptor antagonists, primary screen, CHO cells, Fluo-8 calcium fluorescence; CHO-hM4 cells, ACh EC80; inhibition, % at 3 µM; 0.73% of 360,000 active; AID 624125, 2012;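 active = inhibition above its plate's cutoff, the mean inhibition of sample wells plus 3 SD, cut at about 27% in these data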
CHRM4 PAM: human M4 muscarinic receptor positive allosteric modulators, primary screen, CHO-K1 cells, Fluo-8 calcium fluorescence. Muscarinic acetylcholine receptor M4 (Homo sapiens), P08173. CHO-K1 hM4/Gqi5, ACh EC20; 0% = ACh EC20, 100% = maximal ACh. activation, % at 3 µM. 0.4% of 360,000 active. AID 624126, 2012;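 active = activation above its plate's cutoff, the mean activation of sample wells plus 3 SD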
Each line names hits and unclear results; the compound was inactive in the other large screens. Rows were chosen to be rich in hits. Some 2.2% of all compounds tested hit in one or more screens of this group.

COc1cccc(C(=O)C2CCCN(Cc3cccn3-c3cccnc3)C2)c1 (configuration not stated)	none
Cc1ccc(N2CC(C(=O)Nc3ccc(S(=O)(=O)NCC4CCCO4)cc3)CC2=O)cc1 (configuration not stated)	none
CC(=O)Nc1ccc(NC(=O)C(C)OC(=O)c2ccc(N(C)C)cc2)cc1 (configuration not stated)	none
Cc1ccc(CC(=O)N2CCN(c3cccc(C(F)(F)F)c3)CC2)cc1	M1 antag 32, CHRM4 antagonist 28
CC1CN(C(=O)CCC(=O)NCc2ccccn2)c2ccccc2O1 (configuration not stated)	none
NS(=O)(=O)c1ccc(NC(=O)/C=C/c2cn(-c3ccccc3)nc2-c2cccc(Cl)c2)cc1	none
COc1ccc(C(Cl)=C(C=O)c2ccc(OC)c(OC)c2)cc1OC	CHRM1 agonist 18
O=C(CN1CCCCC1)Nc1ccccc1	none
O=C(c1cc2ccccn2n1)N1CCN(c2ccccn2)CC1	none
Cc1cc(C)c(C#N)c(SCc2nnc(-c3ccccc3)o2)n1	M1 antag 23.6
O=c1c2ccccc2nnn1CSc1nnc(COc2ccc(Cl)cc2)n1Cc1ccco1	none
CC(C)c1ccc(N2C(=O)CSC23C(=O)N2CCCc4cccc3c42)cc1 (configuration not stated)	M1 antag 98.4, CHRM4 antagonist 89.6
COc1cccc(-c2c(C(=O)N/N=C/c3ccco3)nnn2-c2nonc2N)c1	CHRM1 agonist 35
O=C(Nc1ccc(S(=O)(=O)Nc2ccccn2)cc1)C(F)(F)F	none
O=C(Nc1ccc(Cl)cc1)N1CCC(c2nc(-c3ccc(F)cc3)no2)CC1	M1 antag 57.9
COc1ccc2c(=O)c3c(=O)n(CCc4ccccc4)c(C)nc3oc2c1	none
COc1ccc(NC(=O)COc2ccccc2Cc2ccccc2)cc1S(N)(=O)=O	M1 antag 37.4
C/C(=N\n1c(C)nc2ccccc2c1=O)c1ccc(C)o1	CHRM1 PAM 27.7
CSc1c(-c2ccccc2)nc2ccc(Cl)cc2c1C(=O)O	none
O=C(COc1ccccc1)NC(=S)Nc1ccc2c3c(cccc13)CC2	none
Cc1ccc2c(c1)C(=O)N1[C@H]3c4cc(C)ccc4OC[C@@H]3[C@H](c3ccccc3)[C@]1(C)C(=O)N2	M1 antag 48, CHRM4 antagonist 29
Cc1cc(C)cc(CN2CCC(Oc3ccc(C(=O)N4CCCC4)cc3)CC2)c1	none
Cc1nn(C)c(C)c1N1C(=O)c2cccc3c(N)ccc(c23)C1=O	M1 antag 35, CHRM4 agonist 82, CHRM1 agonist 90, CHRM4 antagonist 28
COc1cccc2[nH]c(C(=O)NCCCN3CCCC3=O)cc12	none
Fc1ccc(-c2cn(-c3ccccc3)c3[n+]2CCS3)cc1	none
CSCCC(NC(=O)c1ccco1)C(=O)NCC1CCCCC1 (configuration not stated)	CHRM1 PAM 24
CC(Nc1nc(-c2cccnc2)nc2ccccc12)c1ccc(F)cc1 (configuration not stated)	M1 antag 21
COc1ccc(NC(=O)CC2C(=O)NCCN2C(=O)c2ccccc2)cc1 (configuration not stated)	none
CCn1ccnc1[C@@H]1C[C@H]2CN(Cc3ccccc3OC)C(=O)[C@]23CCCN13	none
CCOC(=O)C1CCCN(C2CC(=O)N(c3ccc(N4C(=O)CC(N5CCCC(C(=O)OCC)C5)C4=O)cc3)C2=O)C1 (configuration not stated)	CHRM1 agonist 39
CN1CCC(OC(=O)COc2ccc(Br)cc2)CC1	M1 antag 31
C=CCn1c(SCC#N)nc2sc(CC)cc2c1=O	M1 antag 34.2
O=c1[nH]c(C2CCCN(S(=O)(=O)c3ccccc3)C2)nc2c1nnn2Cc1ccc2c(c1)OCCO2 (configuration not stated)	none
Cc1ccc(S(=O)(=O)N(C)C[C@@H]2OCc3cn(nn3)CCCC(=O)N([C@@H](C)CO)C[C@H]2C)cc1	CHRM1 PAM 25
CC(C)Cn1c(N)c(C(=O)COC(=O)c2ccccc2Cl)c(=O)n(C)c1=O	none
CC(NC1CCCC1)c1ccccc1 (configuration not stated)	none
CC(/C=N/NC(=O)c1nnn(-c2nonc2N)c1C(C)C)=C\c1ccco1	CHRM4 PAM 17
COc1ccc(C(=O)OCC[N+]2(C)CCCCC2)cc1	none
c1ccc(C2[C@H]3CN(CC4CCCCC4)[C@H](c4ccccc4)C34CC2(c2cccnc2)C4)cc1 (some centres not stated)	M1 antag 74, CHRM4 antagonist 31
CC(=O)Nc1cc(-c2ccc(CO)cc2)cn2c(-c3ccc(F)c(Cl)c3)cnc12	none
CC1CC(C)CN(C(=O)c2ccc(Br)c(S(=O)(=O)N3CCOCC3)c2)C1 (configuration not stated)	none
CCN(C1CCS(=O)(=O)C1)S(=O)(=O)c1ccc(OC)c(OC)c1 (configuration not stated)	CHRM4 PAM 23.2
CCn1cc(C(=O)NC2CCCc3c2cnn3-c2cccc(C)c2C)cn1 (configuration not stated)	M1 antag 31
Cc1ccccc1NC(=O)CCN1CCN(Cc2ccccc2)CC1	none
O=C(CN1CCCC1)NCc1ccccc1	none
Cc1nc(C)c(C(=O)OCC(=O)NCCc2ccc(F)cc2)s1	none
Cc1cc(C)c(C#N)c(SCc2nnc(-c3ccccc3[N+](=O)[O-])o2)n1	M1 antag 42.7
COc1ccc(-c2nnc3ccc(SCC(=O)NCc4ccco4)nn23)cc1	none
COc1ccc(-c2cc(C)no2)cc1S(=O)(=O)NCC1CCN(Cc2cc(C)ccc2C)CC1	M1 antag 51.1
Cc1ccc(O)c(/C=N/NC(=O)c2[nH]ncc2Br)c1	none
Cc1c2cnn(CC(=O)NC3CCCC3)c(=O)c2c(C)n1Cc1ccccc1	CHRM1 agonist 23
COCCC1CCCCN1C(=O)c1ccc(OC)c(OC2CCN(C(C)=O)CC2)c1 (configuration not stated)	none
O=C(/C=C/c1ccc(Cl)c([N+](=O)[O-])c1)Nc1cccc(NC(=O)c2ccco2)c1	M1 antag 34
CCN1CCN(c2ccc(N3CCN(S(=O)(=O)c4cccc([N+](=O)[O-])c4)CC3)nn2)CC1	M1 antag 34.2
CCc1ccccc1NC(=O)NC1CC2CCC(C1)N2Cc1cccs1 (configuration not stated)	M1 antag 45
O=C(C1CCN(c2nnc(N3CCCC3=O)s2)CC1)N1CCN(c2cccc(C(F)(F)F)c2)CC1	M1 antag 77
O=C(CNC(=O)c1cccs1)NCC(=O)OCc1cccc(Cl)c1	none
CCOC(=O)C1CCCN(C(=O)CSc2ccc(Br)cc2)C1 (configuration not stated)	none
COc1ccc(C(=O)NNC(=S)NC(=O)c2ccc(F)cc2)cc1Br	M1 antag 35, CHRM4 agonist 93, CHRM1 agonist 88

Bioassay records (PubChem BioAssay)
